Experimental data from PubChem BioAssay (Tox21).
Results filed as inconclusive are left out. Unmarked numbers belong to inactive results. Activity calls are given as the source filed them. The call rests on the fitted dose curve; in most records, active means well fitted activation curve with a large enough effect in the repeat runs; inconclusive means weak or mixed curves; inactive means flat fitted curve, though single readings scatter.

Assay: A CellTox Green Cytotoxicity Assay to monitor cytotoxicity in HEK293 cells - 32 hour (AID 1224881); further: nearly all actives have a fitted effect of over 40% in size
Conditions: CellTox Green fluorescence; series mostly up to 76.8 µM; cytotoxicity increase: at the top concentration
Description: National Center for Advancing Translational Sciences [NCATS]
NIH Chemical Genomics Center [NCGC]
U.S. Environmental Protection Agency [EPA]
National Institutes of Environmental Health Sciences [NIEHS]
National Toxicology Program [NTP]
Cell-based models are critical for drug discovery. Determining the natural cytotoxic effects resulting from test compounds is an essential research activity. A CellTox Green Cytotoxicity Assay to monitor cytotoxicity in real time of continues cell culture during 40 hours of the compound treatment was used to screen Tox21 10K library compounds in Hek293 cells. CellTox Green Cytotoxicity Assay is a nonlytic, homogeneous, biofluorescent method to measure cytotoxicity in cell culture after experimental manipulation. The assay system uses a proprietary asymmetric cyanine dye that is excluded from viable cells but preferentially stains the dead cell's DNA. […] Viable cells produce no appreciable increases in fluorescence. Therefore, the fluorescence signal produced by the binding interaction with dead cell DNA is proportional to cytotoxicity.
The mixture of Hek293 cell suspension and reagents were dispensed at 600cells/6 ul/well in 1536-well tissue culture treated black solid bottom plates using a Multidrop dispenser. After the assay plates were incubated at a 37 C/5% CO2 incubator for 5 hours, 23 nL of compounds dissolved in DMSO, positive and negative controls was transferred to the assay plate by a pintool work station. The plates were incubated at 37 C for 40 hours. The fluorescence intensity were measured at 0h, 8h, 16h, 24h, 32h and 40h time points using ViewLux plate reader during compound treatment.
On the % scale 0 is the no-effect control and ±100 the full control effect; potency means the concentration at half of the fitted maximal effect.

SMILES	cytotoxicity increase	Potency
CCCCOC(=O)C(C)OC(=O)CCC (stereo not given)	5.7%	–
O=C(O)CCNC(=O)c1ccccc1	-5.22% [at 35.3 µM]	–
Nc1c(NC/C=C\COc2cc(CN3CCCCC3)ccn2)c(=O)c1=O	6.07% [at 15.8 µM]	–
O=C1OC(=O)c2cc(Oc3ccc4c(c3)C(=O)OC4=O)ccc21	-0.855%	–
OC[C@@H](O)[C@H](O)[C@@H](O)[C@@H](O)CO	-14.2%	–
CC(=O)OC(C)(C)Cc1ccccc1	6.84%	–
CC(=O)Nc1ccc(C)cc1	3.36%	–
CCC(C)N (stereo not given)	-7.43%	–
CCS(=O)(=O)CCn1c([N+](=O)[O-])cnc1C	-0.152% [at 35.3 µM]	–
O=c1[nH]c(=O)c2ccccc2o1	-0.376% [at 35.3 µM]	–
O=C(O)C(=O)Nc1cccc(-c2nn[nH]n2)c1	2.18% [at 35.3 µM]	–
CC(C)CCO	16.6%	–
COc1ccc(NS(=O)(=O)c2ccc(N)cc2)nn1	-2.44% [at 35.3 µM]	–
CCOC(=O)CC(CC(=O)OCC)(OC(C)=O)C(=O)OCC	0.541%	–
C=CC(C)(O)CC/C=C(\C)CC (stereo not given)	-6.8%	–
CC(=O)/C=C/c1ccco1	-8.35%	–
CC(C)COC(=O)CCCCC(=O)OCC(C)C	24.2%	–
CN[C@@H]1[C@H](O)[C@H](NC)[C@H]2O[C@@]3(O)C(=O)C[C@@H](C)O[C@H]3O[C@@H]2[C@H]1O	-15% [at 35.3 µM]	–
CC(=O)N1CCN(c2ccc(O)cc2)CC1	-5.98% [at 35.3 µM]	–
C=CCOc1c(Br)cc(C(C)(C)c2cc(Br)c(OCC=C)c(Br)c2)cc1Br	-6.93% [at 35.3 µM]	–

SMILES	cytotoxicity increase	Potency
CC(C)c1ccccc1O	9.81%	–
Cc1ccc2c(c1)c1c3n2CCNC3CCC1 (stereo not given)	-3.16% [at 35.3 µM]	–
CC(C)=CC(C)(C)C	-9%	–
CCCCCCCCCCCCCCCC(=O)NCCO	9.71% [at 35.3 µM]	–
C[N+](C)(C)CC(O)CCl (stereo not given)	-0.595%	–
CCCCCN(CCCOC)C(=O)C(CCC(=O)O)NC(=O)c1ccc(Cl)c(Cl)c1 (stereo not given)	-10.4% [at 35.3 µM]	–
F[Si-2](F)(F)(F)(F)F	-1.34%	–
O=S(=O)(O)CCO	-0.26%	–
NC(=O)NC(=O)Cc1ccccc1	-7.24% [at 35.3 µM]	–
O=S(=O)(O)SSS(=O)(=O)O	-0.301%	–
CC(C)C(=O)Nc1cccc(C(F)(F)F)c1	-3.41% [at 35.3 µM]	–
CN(C)CCCNCCC#N	-8.66%	–
CCCCCCCCOC(C)=O	-8.33%	–
CC(=O)c1ccc(OCC(=O)N2CCCCC2)cc1	-20% [at 35.3 µM]	–
O=C(/C=C/c1ccccc1)NCCO	–	6.74 µM (active)
C=C(C)C(=O)OC	3.3%	–
O=C(Nc1cccc(C2=NCCN2)c1)Nc1cccc(C2=NCCN2)c1	-2.02% [at 15.8 µM]	–
CC(=O)OCC(=O)[C@@]1(O)[C@H](OC(C)=O)C[C@H]2[C@@H]3CCC4=CC(=O)C=C[C@]4(C)[C@@]3(F)[C@@H](O)C[C@@]21C	2.58% [at 35.3 µM]	–
CC(C)(CO)[C@@H](O)C(=O)NCCCO	-5.27% [at 35.3 µM]	–
COc1ccc(OC)c(NC(=O)CC(C)=O)c1	1.21%	–
